Source: PubChem (National Center for Advancing Translational Sciences (NCATS))
p53ts 39C tox: cytotoxicity in p53ts cells at nonpermissive temperature | H1299-p53A138V viability at 39C, ATP luminescence, 24 h | Potency, µM (top dose mostly 46.1 µM), inactives show at the highest dose activity change, negative = cell killing, most hits filed as cytotoxic | actives 1.5% (n = 130,000) | AID 902; also: % is scaled to controls: 0 for no effect and ±100 for the full control effect; nearly all actives have a fitted effect of over 55% in size
p53ts 32C kill: p53ts cell cytotoxicity, permissive temperature; H1299-p53A138V at 32C, ATP luminescence viability, 24 h; Potency, µM (series often up to 46.1 µM), without a hit: at the top dose activity change, negative = cytotoxicity, most hits filed as cytotoxic; actives 0.93% (n = 130,000); AID 924;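 also: 0% = DMSO and -100% = full killing by reference compound; nearly all actives have a fitted effect of over 55% in size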
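Cells: H1299 p53ts (A138V), 600/well, pre-incubated 16–30 h at 37C. Cpd up to 46 uM, 24 h, 32C. Readout: ATPlite luminescence, 20 min RT. Normalization: DMSO vs tamoxifen 100 uM. AC50 by Hill equation.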
Peg3 imprint: induces erasure of genomic imprints in mouse ES cells; mouse ES Peg3-LacZ reporter, beta-gal luminescence, 40 h; Potency, µM (top dose mostly 60.7 µM), for the others: at the top dose activity change, positive = activation, usual class: activators; actives 0.02% (n = 110,000)
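Readout: BetaGlo luminescence (5 min, room temp) for LacZ from the normally silent maternal Peg3 allele in female Peg3LacZ-Neo ES cells. Cells 300/well, 40 h, 37C, 5% CO2. Data normalized per plate to negative controls.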
Active calls of the source: *; u = inconclusive; x = not tested or not shown; ! = not active in a repeat; [ ] = another dose, or the depositor's remark. The list is not random: actives were taken first. Their share in the collection is about 1.8%. Calls follow the shape of the dose curve; as a rule, active = well fitted curve in the direction sought with a large enough effect; inconclusive = small, poorly fitted or top-dose-only effect, or another doubt; inactive = no such curve, though single readings can be large; an effect the other way counts as inactive or inconclusive. Potency is read from the fitted curve at half-maximal effect.

SMILES	p53ts 39C tox	p53ts 32C kill	Peg3 imprint
O=c1cc(-c2ccccc2)oc2c1ccc1ccccc12	31.6µM*	-7.4%	-14.0%
CCCOc1ccc(N)cc1N	-20.6%	20µM*	-21.0%
CC(C)(C)C(=O)Nc1nnc2n1CCS2	u	-1.0%	-11.5%[10.9 µM]
CC1=CC(C)(C)Nc2ccc(OC(=O)c3ccco3)cc21	u	u	-32.9%
Cc1ccc(C(Nc2ccccn2)c2ccc3cccnc3c2O)cc1 (stereo not drawn)	u	u	-16.5%[10.9 µM]
CCOC(=O)c1cnc2c(Cl)cc(Cl)cc2c1Nc1ccccc1OC	15.2%	-7.3%	-20.9%[10.9 µM]
Cc1ccc(CCNC(=O)c2c(C)oc3ncn(CC(C)C)c(=O)c23)cc1	-17.1%	-3.0%	19.3%[10.9 µM]
COc1ccc(N2Cc3cccc(C(=O)Nc4ccc(C)cc4)c3C2=O)cc1	-8.2%	6.6%	4.3%[10.9 µM]
Cc1ccc(-c2nnc(Nc3cccc(Cl)c3)c3ccccc23)cc1S(=O)(=O)NCC1CCCO1 (stereo not drawn)	-2.5%	5.9%	-24.8%[10.9 µM]
CCCC(=O)Nc1nnc(SCc2cc(=O)c3cc(C)ccc3[nH]2)s1	1.6%	-1.8%	-11.5%[10.9 µM]
C=CCn1c(/N=C/c2ccc(N(C)C)cc2)nc2ccccc21	-5.7%	10.4%	-9.8%
Cc1cc(NC(=O)CSc2nnc(-c3ccc4c(c3)OCCO4)o2)no1	0.794µM*	5.01µM*	-80.9%
CC1CCn2c(nc3cc(C(=O)NCCc4ccc(Cl)cc4)ccc32)C1 (stereo not drawn)	0.1%	0.6%	3.3%[10.9 µM]
CN(C)c1ccc(-c2nc3ccccc3n2C)cc1	0.794µM*	1.58µM*	-91.9%
Cc1ccc(C)c(NC(=O)CSc2nnc3[nH]c(=O)cc(-c4ccccc4)n23)c1	1.26µM*	u	7.4%[10.9 µM]
CCC(C)Cn1c(/C=C/c2ccccc2)nc2ccccc21 (stereo not drawn)	12.6µM*	u	-14.3%[10.9 µM]
CCCC(=O)N1CCc2cc(-c3nc(N)sc3C)ccc21	-25.2%	-11.5%	-21.9%
COc1ccc(C(=O)Nc2cc(OC)nc(OC)n2)cc1	10µM*	15.8µM*	x
Cc1ccc(CNC(=O)c2ccc(Cn3c(=O)c4ccccc4n(CC(=O)Nc4ccc(C)cc4C)c3=O)cc2)cc1	u	-16.3%	-24.3%[10.9 µM]
Cc1nnc(N2CCC(C(=O)NC(C)C)CC2)c2nn(-c3ccccc3)c(C)c12	-6.6%	3.7%	-10.0%[10.9 µM]
CC(C)S(=O)(=O)c1oc(-c2cccs2)nc1S(=O)(=O)c1ccc(F)cc1	3.16µM*	u	-40.9%[10.9 µM]
CCOC(=O)C1CCN(C(=O)C2CCN(C3=NS(=O)(=O)C(c4ccc(C)c(C)c4)=C3C)CC2)CC1	-0.3%	9.0%	2.0%[10.9 µM]
O=C(CSc1nnc2[nH]c(=O)cc(-c3ccccc3)n12)Nc1cc(C(F)(F)F)ccc1Cl	1.26µM*	0.631µM*	16.4%[10.9 µM]
COc1ccc(CN2C(=O)N(c3cccc(C)c3)C(=O)C2CC(=O)Nc2ccc(F)cc2)cc1OC (stereo not drawn)	22.5%	1.6%	12.3%[10.9 µM]
O=C(O)Cc1cccnc1	6.0%[9.22 µM]	-2.6%[9.22 µM]	5.0%[10.9 µM]
SMILES	p53ts 39C tox	p53ts 32C kill	Peg3 imprint
Cc1ccc(C(=O)Nc2nc3ccc(S(C)(=O)=O)cc3s2)o1	12.6µM*	11.2µM*	x
O=C1C=C(NCCO)C(=O)c2cnccc21	3.98µM*	3.16µM*	-72.1%
CCc1ccc(N(CC)C(=O)c2cc3c(=O)oc4ccc(C)cc4c3s2)cc1	-0.3%	-0.2%	9.1%[10.9 µM]
COc1cc(Cl)c(C)cc1NC(=O)Cn1ncc2c1-c1cc(C)ccc1OC2	12.6µM*	-2.8%	-9.2%[10.9 µM]
c1ccc(Nc2nc(-c3cccnc3)cs2)nc1	15.8µM*	u	-80.9%
COc1ccc(C(=O)Nc2cc(OC)ccc2OC)cc1	u	u	-12.6%
Cc1cccc(N2CCN(S(=O)(=O)c3cc(C(=O)Nc4ccc(Oc5ccccc5)cc4)ccc3F)CC2)c1C	-22.3%	0.6%	-22.2%[10.9 µM]
CCCCN1CC(c2nc3ccccc3n2CCCCOc2ccc(C)c(C)c2)CC1=O (stereo not drawn)	-7.5%	-4.4%	-8.1%[10.9 µM]
CCCn1c(-c2ccc(OC)cc2)nc2ccccc21	-12.3%	-24.0%	-15.2%
Cc1ccc(S(=O)(=O)Oc2ccc(N=Nc3ccc(-c4ccc(N=Nc5c(O)ccc6cc(S(=O)(=O)O)cc(S(=O)(=O)O)c56)c(C)c4)cc3C)cc2)cc1	-13.5%	-0.9%[1.84 µM]	-8.7%
c1ccc2c(c1)Cc1cc3ccccc3nc1-2	12.6µM*	7.94µM*	-88.7%
CCOc1ccc(-c2cc(CCCC(=O)NCc3cccnc3)no2)cc1	u	15.8µM*	-17.5%
COc1cccc(N2CC(NC(=O)c3cccs3)CC2=O)c1 (stereo not drawn)	10.7%	-1.4%	u
CC(C)(C=O)Cc1cc(C(C)(C)C)c(O)c(C(C)(C)C)c1	-23.8%	6.3%	-16.7%
